Results as given in the supplement of paper PMC10849652.
About 8,800 targets were measured; listed, in parts, are those with a hit and a random draw of the rest. About 0.5% of all pairs of compound and target were hits.

What was measured:
Assay in all cases: log2 fold change, soluble protein after heating vs DMSO (PISA); higher = thermal stabilisation; K562 lysate, 10 uM; active = over 0.2 and 3.5 SD of the protein, either way, in both replicates (recomputed)
[1] = compound: CC[C@@H]1C(=O)N(C)c2cnc(Nc3ccc(C(=O)NC4CCN(C)CC4)cc3OC)nc2N1C1CCCC1
Summary of the method: (§1)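 Log-two fold change in thermal stability relative to solvent controls is reported from duplicates. For each sample, crude K562 extract from dounce-homogenised pellets in PBS pH 7.4 with 1 mM MgCl2, at 1 mg/mL protein, was treated with 10 μM compound for 30 min. Aliquots heated for 3 min across 48°C-58°C were pooled, brought to 0.5% NP-40 at 4°C and cleared at 21,000xg for 90 min. The supernatant was quantified by TMTpro 16plex LC-MS/MS with channel sums equalised.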

[2] = compound: CN1CCN(CCOc2cc(OC3CCOCC3)c3c(Nc4c(Cl)ccc5c4OCO5)ncnc3c2)CC1 [saracatinib]
Summary of the method: as §1

[3] = compound: CN1CCN(c2nc(C3=C(c4c[nH]c5ccccc45)C(=O)NC3=O)c3ccccc3n2)CC1 [sotrastaurin]
Summary of the method: as §1

[4] = compound: CCN(CCCOc1ccc2c(Nc3cc(CC(=O)Nc4cccc(F)c4)[nH]n3)ncnc2c1)CCOP(=O)(O)O [barasertib]
Summary of the method: as §1

[5] = compound: CCn1c(C(=O)N(C2CC2)C2CC2)cc2c3c(ncn3C)c(Nc3cc(C)n(C)n3)nc21
Summary of the method: as §1

[6] = compound: CCn1cc(-c2ccnc3[nH]c(-c4cccc(CN(C)C)c4)cc23)c(-c2ccc(NC(=O)N(C)C)cc2)n1
Summary of the method: as §1

[7] = compound: CN1CCC(CNc2ccc3ncc(-c4cccc(OC(F)(F)F)c4)n3n2)CC1
Summary of the method: as §1

[8] = compound: CCCS(=O)(=O)Nc1ccc(F)c(C(=O)c2c[nH]c3ncc(-c4ccc(Cl)cc4)cc23)c1F [vemurafenib]
Summary of the method: as §1

Measured: log2 fold change

KMT2B (UniProt Q9UMN6)
inactive: [1] -0.1 | [2] 0.081 | [3] -0.206

MEGF8 (UniProt Q7Z7M0)
Sequence of UniProt Q7Z7M0 (Q7Z7M0 whole entry, looked up): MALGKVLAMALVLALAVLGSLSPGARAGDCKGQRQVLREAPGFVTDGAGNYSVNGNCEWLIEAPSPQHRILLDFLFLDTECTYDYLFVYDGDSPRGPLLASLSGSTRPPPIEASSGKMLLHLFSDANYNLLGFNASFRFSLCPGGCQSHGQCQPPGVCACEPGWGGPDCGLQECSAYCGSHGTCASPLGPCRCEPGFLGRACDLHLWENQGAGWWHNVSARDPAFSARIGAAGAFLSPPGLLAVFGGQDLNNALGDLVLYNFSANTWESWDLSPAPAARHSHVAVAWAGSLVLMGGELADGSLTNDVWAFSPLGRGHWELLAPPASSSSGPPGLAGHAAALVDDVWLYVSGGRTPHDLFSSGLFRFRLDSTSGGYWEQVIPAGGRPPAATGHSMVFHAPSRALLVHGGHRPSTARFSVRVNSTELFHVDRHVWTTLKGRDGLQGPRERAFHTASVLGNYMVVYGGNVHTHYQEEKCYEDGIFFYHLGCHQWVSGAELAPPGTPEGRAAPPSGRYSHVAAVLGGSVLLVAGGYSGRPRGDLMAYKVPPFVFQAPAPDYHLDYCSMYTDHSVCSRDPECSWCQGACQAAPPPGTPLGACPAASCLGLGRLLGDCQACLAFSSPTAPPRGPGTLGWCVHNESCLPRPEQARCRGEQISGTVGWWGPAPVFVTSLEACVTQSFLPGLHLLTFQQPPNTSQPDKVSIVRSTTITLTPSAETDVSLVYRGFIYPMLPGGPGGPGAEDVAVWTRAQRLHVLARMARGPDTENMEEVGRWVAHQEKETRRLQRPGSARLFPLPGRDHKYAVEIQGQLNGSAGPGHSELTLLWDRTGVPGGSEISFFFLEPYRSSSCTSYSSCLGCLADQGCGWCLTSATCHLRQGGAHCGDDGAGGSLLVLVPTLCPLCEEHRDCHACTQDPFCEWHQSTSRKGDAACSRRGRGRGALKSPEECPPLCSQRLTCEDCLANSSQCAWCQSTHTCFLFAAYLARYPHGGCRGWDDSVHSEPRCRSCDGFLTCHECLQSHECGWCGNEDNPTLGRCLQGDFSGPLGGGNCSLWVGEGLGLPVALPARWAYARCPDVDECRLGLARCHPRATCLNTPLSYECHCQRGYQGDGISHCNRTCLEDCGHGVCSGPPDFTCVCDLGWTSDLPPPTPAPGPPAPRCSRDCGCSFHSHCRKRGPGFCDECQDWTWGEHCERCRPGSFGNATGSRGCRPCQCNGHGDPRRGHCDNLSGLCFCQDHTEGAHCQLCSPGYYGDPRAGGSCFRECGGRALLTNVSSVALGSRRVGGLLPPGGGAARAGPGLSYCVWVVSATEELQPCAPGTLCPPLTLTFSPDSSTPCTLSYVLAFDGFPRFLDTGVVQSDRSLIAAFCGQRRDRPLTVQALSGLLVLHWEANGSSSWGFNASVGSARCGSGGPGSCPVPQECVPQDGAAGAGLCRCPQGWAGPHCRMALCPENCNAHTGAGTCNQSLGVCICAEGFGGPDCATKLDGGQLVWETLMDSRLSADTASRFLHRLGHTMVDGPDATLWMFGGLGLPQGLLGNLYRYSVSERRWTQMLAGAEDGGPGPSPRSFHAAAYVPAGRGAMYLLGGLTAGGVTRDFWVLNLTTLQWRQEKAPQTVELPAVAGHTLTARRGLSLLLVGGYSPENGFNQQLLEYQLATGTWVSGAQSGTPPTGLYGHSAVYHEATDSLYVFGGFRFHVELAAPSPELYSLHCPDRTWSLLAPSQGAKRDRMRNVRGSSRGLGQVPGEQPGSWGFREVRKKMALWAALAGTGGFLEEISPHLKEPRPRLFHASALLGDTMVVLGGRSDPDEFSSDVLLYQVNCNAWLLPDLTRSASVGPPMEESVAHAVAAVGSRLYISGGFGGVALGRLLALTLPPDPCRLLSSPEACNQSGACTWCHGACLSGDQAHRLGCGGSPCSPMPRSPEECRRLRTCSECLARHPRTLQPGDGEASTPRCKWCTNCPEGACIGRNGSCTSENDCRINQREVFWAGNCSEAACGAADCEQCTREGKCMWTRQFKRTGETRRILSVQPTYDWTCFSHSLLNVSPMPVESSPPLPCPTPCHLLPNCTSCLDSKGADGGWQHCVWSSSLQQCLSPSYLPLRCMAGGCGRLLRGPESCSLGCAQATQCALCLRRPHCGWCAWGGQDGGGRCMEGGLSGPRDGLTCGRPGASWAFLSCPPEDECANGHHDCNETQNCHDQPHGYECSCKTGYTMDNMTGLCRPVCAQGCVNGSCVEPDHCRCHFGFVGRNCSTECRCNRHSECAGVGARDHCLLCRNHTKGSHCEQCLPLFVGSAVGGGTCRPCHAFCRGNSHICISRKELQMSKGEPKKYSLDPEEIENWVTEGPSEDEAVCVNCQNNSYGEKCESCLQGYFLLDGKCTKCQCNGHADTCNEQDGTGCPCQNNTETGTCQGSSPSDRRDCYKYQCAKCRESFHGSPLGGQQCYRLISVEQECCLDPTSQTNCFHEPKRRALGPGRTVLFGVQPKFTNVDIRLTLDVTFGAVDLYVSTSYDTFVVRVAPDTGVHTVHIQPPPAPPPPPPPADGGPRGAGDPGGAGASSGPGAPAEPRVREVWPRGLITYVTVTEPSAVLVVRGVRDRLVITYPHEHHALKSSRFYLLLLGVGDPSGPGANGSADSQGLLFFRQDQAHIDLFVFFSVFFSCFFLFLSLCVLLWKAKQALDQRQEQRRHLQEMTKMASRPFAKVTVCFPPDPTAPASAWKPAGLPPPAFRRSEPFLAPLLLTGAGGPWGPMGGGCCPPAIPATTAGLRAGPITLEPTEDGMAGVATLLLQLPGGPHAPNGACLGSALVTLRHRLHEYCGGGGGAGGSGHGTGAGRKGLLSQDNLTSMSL
inactive: [4] 0.049 | [1] 0.076 | [5] -0.048 | [6] 0.124 | [7] 0.028 | [2] 0.283 | [3] -0.003

KIF26A (UniProt Q9ULI4)
Sequence of UniProt Q9ULI4 (Q9ULI4 whole entry, looked up): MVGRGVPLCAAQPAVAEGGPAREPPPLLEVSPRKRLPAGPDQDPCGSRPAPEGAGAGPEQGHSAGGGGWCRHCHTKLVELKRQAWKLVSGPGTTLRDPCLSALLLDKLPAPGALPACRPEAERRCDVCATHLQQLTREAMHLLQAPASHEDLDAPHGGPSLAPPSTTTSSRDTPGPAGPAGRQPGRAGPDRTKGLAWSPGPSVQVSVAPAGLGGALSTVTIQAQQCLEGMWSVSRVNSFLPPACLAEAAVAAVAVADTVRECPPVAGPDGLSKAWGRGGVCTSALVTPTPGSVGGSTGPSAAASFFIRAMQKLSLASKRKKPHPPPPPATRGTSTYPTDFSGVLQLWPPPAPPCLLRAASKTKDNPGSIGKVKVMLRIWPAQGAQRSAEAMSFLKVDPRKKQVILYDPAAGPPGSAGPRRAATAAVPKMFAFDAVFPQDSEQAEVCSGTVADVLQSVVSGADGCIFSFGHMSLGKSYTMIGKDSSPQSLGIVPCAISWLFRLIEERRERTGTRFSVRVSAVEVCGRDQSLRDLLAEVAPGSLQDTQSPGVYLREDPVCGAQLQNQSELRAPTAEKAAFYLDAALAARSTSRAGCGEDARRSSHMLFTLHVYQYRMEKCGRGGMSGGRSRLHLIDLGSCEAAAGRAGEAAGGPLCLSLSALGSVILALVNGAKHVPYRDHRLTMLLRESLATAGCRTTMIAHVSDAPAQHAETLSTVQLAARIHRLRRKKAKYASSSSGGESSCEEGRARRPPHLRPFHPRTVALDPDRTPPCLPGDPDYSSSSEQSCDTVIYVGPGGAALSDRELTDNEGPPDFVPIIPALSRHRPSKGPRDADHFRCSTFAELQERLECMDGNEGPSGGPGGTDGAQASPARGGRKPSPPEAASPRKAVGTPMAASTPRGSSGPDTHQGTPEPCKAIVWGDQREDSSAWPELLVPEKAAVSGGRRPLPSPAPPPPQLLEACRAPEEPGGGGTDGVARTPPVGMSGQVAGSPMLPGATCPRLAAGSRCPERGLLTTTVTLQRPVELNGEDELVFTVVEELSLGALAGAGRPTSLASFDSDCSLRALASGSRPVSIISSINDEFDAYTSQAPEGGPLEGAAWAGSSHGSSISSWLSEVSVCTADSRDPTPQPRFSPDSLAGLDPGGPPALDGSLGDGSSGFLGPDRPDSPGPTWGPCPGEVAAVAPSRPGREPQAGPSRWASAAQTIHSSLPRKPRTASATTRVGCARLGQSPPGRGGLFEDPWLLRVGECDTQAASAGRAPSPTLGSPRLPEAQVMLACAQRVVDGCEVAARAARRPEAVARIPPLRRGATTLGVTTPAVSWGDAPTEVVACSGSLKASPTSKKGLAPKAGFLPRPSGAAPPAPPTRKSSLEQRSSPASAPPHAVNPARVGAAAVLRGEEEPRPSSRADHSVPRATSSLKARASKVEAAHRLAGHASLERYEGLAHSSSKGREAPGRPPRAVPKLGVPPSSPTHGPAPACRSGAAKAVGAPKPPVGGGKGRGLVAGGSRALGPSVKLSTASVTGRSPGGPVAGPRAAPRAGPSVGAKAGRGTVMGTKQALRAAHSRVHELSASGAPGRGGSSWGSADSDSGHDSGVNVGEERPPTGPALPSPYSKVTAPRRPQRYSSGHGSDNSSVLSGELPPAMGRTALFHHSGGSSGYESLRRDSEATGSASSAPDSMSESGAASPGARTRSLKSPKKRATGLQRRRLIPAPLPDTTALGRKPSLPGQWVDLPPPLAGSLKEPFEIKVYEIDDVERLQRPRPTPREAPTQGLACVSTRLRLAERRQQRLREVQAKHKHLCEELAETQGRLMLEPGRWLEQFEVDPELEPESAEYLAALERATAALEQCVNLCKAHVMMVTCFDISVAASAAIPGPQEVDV
inactive: [8] 0.135 | [4] 0 | [1] 0.08 | [5] -0.01 | [6] -0.076 | [7] -0.005 | [2] -0.067 | [3] -0.033
